{
  "source": "PubChem BioAssay AID1851",
  "about": "(National Center for Advancing Translational Sciences (NCATS), 2009)",
  "note": "The whole screen tested about 16,000 compounds, of which about 4,000 (25%) were called active. Inconclusive results (about 26%) are left out. The call rests on the fitted dose curve; in most records, active means well fitted curve in the direction sought with a large enough effect; inconclusive means small, poorly fitted or top-dose-only effect, or effect the other way; inactive means no such curve, though single readings can be large or run the other way. These entries were drawn from the full list. On the % scale 0 is the no-effect control and ±100 the full control effect.",
  "data": [
    {"target": "Cytochrome P450 2C9 (Homo sapiens) (UniProt P11712)", "sequence (P11712 whole entry, looked up)": "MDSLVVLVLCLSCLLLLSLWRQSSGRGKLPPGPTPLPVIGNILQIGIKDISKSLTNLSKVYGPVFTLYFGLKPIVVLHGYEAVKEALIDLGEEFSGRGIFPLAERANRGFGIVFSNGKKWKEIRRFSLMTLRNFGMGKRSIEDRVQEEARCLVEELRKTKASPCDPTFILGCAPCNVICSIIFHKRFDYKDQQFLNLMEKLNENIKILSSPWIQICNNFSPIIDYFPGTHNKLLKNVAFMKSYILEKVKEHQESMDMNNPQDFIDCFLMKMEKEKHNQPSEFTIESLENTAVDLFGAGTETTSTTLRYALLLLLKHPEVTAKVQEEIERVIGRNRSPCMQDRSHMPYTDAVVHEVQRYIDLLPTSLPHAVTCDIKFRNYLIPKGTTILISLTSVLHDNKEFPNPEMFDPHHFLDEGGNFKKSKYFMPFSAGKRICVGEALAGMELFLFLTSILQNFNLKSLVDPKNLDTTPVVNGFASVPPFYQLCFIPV", "experiment": "Cytochrome panel assay with activity outcomes", "details": "recombinant CYP, pro-luciferin dealkylation, luminescence, p450-cyp2c9; series mostly up to 57.1 µM; activity, negative = inhibition: at the top concentration", "values": [
      {"smiles": "Cc1noc(C)c1-c1nc(NCc2cccs2)c2ccccc2n1", "activity, negative = inhibition": "-11.4% [at 2.29 µM] (inactive)"},
      {"smiles": "COCCn1c(=O)c(-c2cn(C)c3ccccc23)nc2cnc(N3CCNCC3)nc21", "activity, negative = inhibition": "-26.8% (inactive)"},
      {"smiles": "CCOC(=O)CC(=O)CSc1nc(-c2cccnc2)cc(C)c1C#N", "AC50": "1.26 µM (active)"},
      {"smiles": "FC(F)(F)c1nc2ccccc2nc1N/N=C/c1ccc(Cl)cc1", "activity, negative = inhibition": "-20.4% (inactive)"},
      {"smiles": "CC(Cc1ccccc1)C(=O)NCc1ccccn1", "note": "(stereo not drawn)", "activity, negative = inhibition": "-5.93% (inactive)"},
      {"smiles": "CC(=O)OC[C@@H]1O[C@H](C/C=N\\OCC[C@H]2C=C[C@H](OC(C)=O)[C@@H](COC(C)=O)O2)C=C[C@@H]1OC(C)=O", "activity, negative = inhibition": "19.9% [at 11.4 µM] (inactive)"},
      {"smiles": "CCC(C)N1C(=O)S/C(=C/c2ccc(Sc3nc4ccccc4[nH]3)o2)C1=O", "note": "(stereo not drawn)", "AC50": "1.26 µM (active)"},
      {"smiles": "COc1ccc(S(=O)(=O)N2CC3C4C=CC(C4)C3C2)cc1", "note": "(stereo not drawn)", "AC50": "14.1 µM (active)"},
      {"smiles": "COc1ccc([C@@H]2Sc3ccccc3N(CCN(C)C)C(=O)[C@@H]2OC(C)=O)cc1", "activity, negative = inhibition": "28.5% (inactive)"},
      {"smiles": "COc1ccc(/C=C/C(=O)NCc2cn(C)nc2C)cc1COc1ccc(Br)cc1", "AC50": "12.6 µM (active)"},
      {"smiles": "COc1cccc(Nc2ncc3nc(-c4cccs4)c(=O)n(-c4ccccc4)c3n2)c1", "activity, negative = inhibition": "19.2% (inactive)"},
      {"smiles": "COCCn1c(=O)c(-c2cn(C)c3ccccc23)nc2cnc(Oc3ccccc3)nc21", "activity, negative = inhibition": "-19% (inactive)"},
      {"smiles": "Cc1cc(NS(=O)(=O)c2ccc(NC(=O)CN3C(=O)c4ccccc4C3=O)cc2)nc(C)n1", "activity, negative = inhibition": "9.04% (inactive)"},
      {"smiles": "CCOc1ccc(-n2c(C)nc3cc(C(=O)NCc4ccco4)ccc32)cc1", "AC50": "17.8 µM (active)"},
      {"smiles": "NCCNC(=O)c1ncsc1-c1cccc(F)c1", "activity, negative = inhibition": "-13.3% (inactive)"},
      {"smiles": "COc1ccc(-n2c(=O)c(-c3cccc(C#N)c3)nc3cnc(N4CCNCC4)nc32)cc1", "activity, negative = inhibition": "-21% (inactive)"},
      {"smiles": "CCCC(=O)n1nc(-c2cccnc2)nc1N", "activity, negative = inhibition": "-36.4% (inactive)"},
      {"smiles": "COCOc1ccc(Br)cc1C(=O)[C@H]1O[C@H]1c1cccc(OC)c1", "activity, negative = inhibition": "8.38% [at 11.4 µM] (inactive)"},
      {"smiles": "O=C(CCNC(=O)Cn1ccc2ccccc2c1=O)NCCCN1CCN(c2ccc(F)cc2)CC1", "activity, negative = inhibition": "-10.9% (inactive)"},
      {"smiles": "CCCCN1C(=O)C(NC(=O)C2CC2)(C(F)(F)F)C2=C1CC(C)(C)CC2=O", "note": "(stereo not drawn)", "AC50": "6.31 µM (active)"},
      {"smiles": "COc1ccc(C2Nc3ccccc3C(=O)N2Cc2ccco2)cc1COc1ccc([N+](=O)[O-])cc1", "note": "(stereo not drawn)", "AC50": "0.178 µM (active)"},
      {"smiles": "COc1cccc([C@H]2Oc3ccc(OC)cc3/C(=N\\O[C@@H](C)c3cn([C@H](CO)Cc4ccccc4)nn3)[C@@H]2O)c1", "AC50": "1.58 µM (active)"},
      {"smiles": "COc1cc2c(cc1OC)CN(C(=S)Nc1ccccc1)CC2", "AC50": "4.47 µM (active)"},
      {"smiles": "O=C(O)[C@H]([C@H]1NCCS1)N1Cc2ccccc2C1", "activity, negative = inhibition": "1.08% [at 11.4 µM] (inactive)"},
      {"smiles": "CO/N=C(/C)CCC(=O)OC[C@@H]1O[C@H](C#Cc2ccccc2)C=C[C@@H]1Oc1ccc(C)cc1", "activity, negative = inhibition": "-2.9% [at 11.4 µM] (inactive)"},
      {"smiles": "CCc1cc2c(nc1CC)CCN(CC/C(C)=N/OC[C@@H](C)[C@H](OCc1ccccc1)C(C)C)C2", "activity, negative = inhibition": "-5.74% [at 11.4 µM] (inactive)"},
      {"smiles": "COc1ccc(NC(=O)N2CCCC3(CCNCC3)C2)cc1", "activity, negative = inhibition": "-5.11% (inactive)"},
      {"smiles": "O=C(Nc1ccc(Cl)cc1Cl)c1cccc(N2C(=O)C=CC2=O)c1", "AC50": "11.2 µM (active)"},
      {"smiles": "CC(C(=O)Nc1cccnc1)N1C(=O)C2C3C=CC(C3)C2C1=O", "note": "(stereo not drawn)", "activity, negative = inhibition": "24.1% (inactive)"},
      {"smiles": "COC(=O)/C=C\\c1cc(O)ccc1O", "AC50": "7.94 µM (active)"},
      {"smiles": "Cn1c[n+](C)cc1/C=N/O", "activity, negative = inhibition": "6.26% (inactive)"},
      {"smiles": "O=C(NCc1ccccc1)c1ccc2c(c1)C(=O)N(CC1CCCO1)C2=O", "note": "(stereo not drawn)", "activity, negative = inhibition": "-20.4% (inactive)"},
      {"smiles": "O=C(CCCCC(=O)Nc1c(I)cc(I)c(C(=O)O)c1I)Nc1c(I)cc(I)c(C(=O)O)c1I", "AC50": "inactive"},
      {"smiles": "CS(=O)(=O)N1CCC[C@@]2(CCN(C(c3ccccc3)c3ccccc3)C2)C1", "activity, negative = inhibition": "-11.3% (inactive)"},
      {"smiles": "COc1cc(CN2CCCCC2)cc2cc(C(=O)O)c(=O)oc12", "activity, negative = inhibition": "15.6% [at 11.4 µM] (inactive)"},
      {"smiles": "CC(C)=CCC/C(C)=C/CO/N=C1/C[C@@H](O)[C@@H](O)[C@@H]2[C@@H]3C(=O)N(C4CCCCC4)C(=O)[C@H]3CC[C@@H]12", "activity, negative = inhibition": "-8.91% [at 11.4 µM] (inactive)"},
      {"smiles": "O=c1c2ccccc2nc(SCc2ccccc2Cl)n1Cc1ccccc1", "AC50": "1.26 µM (active)"},
      {"smiles": "COC(=O)CSc1ccc2nnc(-c3ccc(F)cc3)n2n1", "AC50": "10 µM (active)"},
      {"smiles": "COc1ccc(-n2c(=O)c(C)nc3cnc(Oc4ccccc4)nc32)cc1", "activity, negative = inhibition": "-4% (inactive)"},
      {"smiles": "COc1cccc(Cn2c(=O)c(-c3cccs3)nc3cnc(N(C)C)nc32)c1", "activity, negative = inhibition": "-19.1% (inactive)"},
      {"smiles": "OC[C@@H]1O[C@@H](n2cnc3c(SCc4ccccc4)ncnc32)[C@@H](O)[C@H]1O", "activity, negative = inhibition": "5.12% [at 11.4 µM] (inactive)"},
      {"smiles": "Cc1ccc2nc(SCC(=O)Nc3nnc(SCC(N)=O)s3)[nH]c2c1", "AC50": "11.2 µM (active)"},
      {"smiles": "CCNc1ncc2nc(-c3ccc(F)cc3)c(=O)n(CCC#N)c2n1", "activity, negative = inhibition": "21.5% (inactive)"},
      {"smiles": "CCOC(=O)COc1ccc(/C=C/[N+](=O)[O-])c(OCC(=O)OCC)c1", "AC50": "7.94 µM (active)"},
      {"smiles": "ON(CCc1ccccn1)Cc1ccccc1", "activity, negative = inhibition": "-2.37% [at 11.4 µM] (inactive)"},
      {"smiles": "COc1cc(OC)c2c(c1)C(=O)c1cc(OC)cc(OC)c1C2=O", "activity, negative = inhibition": "-2.23% (inactive)"},
      {"smiles": "CCN(CC)C(=O)N1CCN(C)CC1", "activity, negative = inhibition": "14.3% [at 25.6 µM] (inactive)"},
      {"smiles": "CCOc1c(OC(C)=O)ccc(/C=C2\\N=C(SCC)SC2=O)c1[N+](=O)[O-]", "AC50": "5.62 µM (active)"},
      {"smiles": "COC(=O)C1(CC(C)C)C=C2C(=C(C(C)C)C(=O)C2C)CN1", "note": "(stereo not drawn)", "AC50": "12.6 µM (active)"},
      {"smiles": "CC(=NC1CCCCC1)c1ccccc1O", "activity, negative = inhibition": "-0.794% [at 11.4 µM] (inactive)"},
      {"smiles": "COc1cc(NC(=O)Cc2c(C(=O)O)[nH]c3ccccc23)cc(OC)c1OC", "AC50": "12.6 µM (active)"},
      {"smiles": "CCOC(=O)N1N=C(c2ccccc2)CC1(O)C(F)(F)F", "note": "(stereo not drawn)", "AC50": "10 µM (active)"},
      {"smiles": "O=C(c1cccc(F)c1)N1CCC2(CC1)CN(c1cccc(-c3ccccc3)c1)C2", "activity, negative = inhibition": "-14.6% (inactive)"},
      {"smiles": "O=C(NCC1CCCO1)C1CCC(=O)N1CCc1ccccc1", "note": "(stereo not drawn)", "activity, negative = inhibition": "29.1% (inactive)"},
      {"smiles": "C[C@@H](N)C(=O)O", "activity, negative = inhibition": "-3.47% (inactive)"},
      {"smiles": "Cc1ncc([N+](=O)[O-])n1CCO", "activity, negative = inhibition": "-6.17% [at 25.6 µM] (inactive)"},
      {"smiles": "C=CC1=C(C)C2=Cc3c(C=C)c(C)c4[n]3[Sn+2][n]3c(c(C)c(CCC(=O)O)c3=CC3=NC(=C4)C(C)=C3CCC(=O)O)=CC1=N2", "activity, negative = inhibition": "-7.28% (inactive)"},
      {"smiles": "O=C(O)/C(=C/c1c(C(=O)O)[nH]c2cc(Cl)cc(Cl)c12)c1ccccc1", "activity, negative = inhibition": "-24.4% (inactive)"},
      {"smiles": "Clc1ccc(-c2nnc(-c3cccc4ccccc34)o2)cc1Cl", "activity, negative = inhibition": "24% [at 11.4 µM] (inactive)"},
      {"smiles": "COc1cc2cc3c(N)c(C(=O)Nc4sc(C)c(C)c4C#N)sc3nc2cc1OC", "activity, negative = inhibition": "-13.7% (inactive)"},
      {"smiles": "CN1CCN(c2ncc3nc(-c4cn(C)c5ccccc45)c(=O)n(CCc4ccccc4)c3n2)CC1", "activity, negative = inhibition": "25.4% (inactive)"},
      {"smiles": "COc1ccccc1CCn1c(=O)c(-c2ccc(F)cc2)nc2cncnc21", "AC50": "3.98 µM (active)"},
      {"smiles": "COc1ccc2nccc(C(=O)O)c2c1", "activity, negative = inhibition": "4.55% [at 25.6 µM] (inactive)"}
    ]}
  ]
}
